Source: PubChem BioAssay (EPA / NIEHS)
Inconclusive results are not listed. Calls of active or inactive are those of the source. The calls were made as follows: active = hit-call score of the fitted dose curve at least 0.9, where 1 is the maximum; inconclusive = response in the unintended direction; inactive = score below 0.9.

Molecular target: human Dopamine Receptor D2 (DRD2), DRD2 (gene 1813) (UniProt P14416)
Test: NVS_GPCR_hDRD2s: NovaScreen (NVS) G Protein-Coupled Receptor Assay for human Dopamine Receptor D2 (DRD2) (AID 2283266)
Description: NVS_GPCR_hDRD2s is a biochemical, single-readout assay that uses extracted gene-proteins from CHO in a cell-free assay. Measurements were taken 1.5 hours after chemical dosing in a 96-well plate.NVS_GPCR_hDRD2s is one of one assay component(s) measured or calculated from the NVS_GPCR_hDRD2s assay. It is designed to make measurements of radioligand binding, a form of binding reporter, as detected with scintillation counting signals by Filter-based radiodetection technology.Data from the assay component NVS_GPCR_hDRD2s was analyzed into 1 assay endpoint. This assay endpoint, NVS_GPCR_hDRD2s, was analyzed in the positive analysis fitting direction relative to DMSO as the negative control and baseline of activity. Using a type of binding reporter, loss-of-signal activity can be used to understand changes in the binding as they relate to the gene DRD2. Furthermore, this assay endpoint can be referred to as a primary readout, because the performed assay has only produced 1 assay endpoint. To generalize the intended target to other relatable targets, this assay endpoint is annotated to the gpcr intended target family, where the subfamily is rhodopsin-like receptor.
Binding assays used specific radioligands (tritiated, iodinated) with non-radioactive competitive displacement ligands in agonist or antagonist protocols (as indicated) and various reference compounds and inhibitors to titrate specific binding to receptors and transporters. Most enzyme assays (CYPs, kinases, phosphatases, proteases, HDACs) used recombinant protein and specific substrates (fluorescence mostly, some colorimetric and radioactive) and inhibitors, followed by a biochemical separation of substrate and product. All assays for the biochemical HTS were initially run in duplicate at a single concentration (10 uM for CYP450 assays and 25 uM for all others). […] Each assay was run with positive and negative controls, and concurrent controls on every plate. The follow-up (secondary) screen tested active chemical-pairs in concentration series, as well as a few additional assays not tested in the primary screen, some selected negative inactives, and several cases re-run in the concentration series for confirmatory purposes.

Chain of human Dopamine Receptor D2 (DRD2), DRD2 (gene 1813) (P14416 whole entry, looked up): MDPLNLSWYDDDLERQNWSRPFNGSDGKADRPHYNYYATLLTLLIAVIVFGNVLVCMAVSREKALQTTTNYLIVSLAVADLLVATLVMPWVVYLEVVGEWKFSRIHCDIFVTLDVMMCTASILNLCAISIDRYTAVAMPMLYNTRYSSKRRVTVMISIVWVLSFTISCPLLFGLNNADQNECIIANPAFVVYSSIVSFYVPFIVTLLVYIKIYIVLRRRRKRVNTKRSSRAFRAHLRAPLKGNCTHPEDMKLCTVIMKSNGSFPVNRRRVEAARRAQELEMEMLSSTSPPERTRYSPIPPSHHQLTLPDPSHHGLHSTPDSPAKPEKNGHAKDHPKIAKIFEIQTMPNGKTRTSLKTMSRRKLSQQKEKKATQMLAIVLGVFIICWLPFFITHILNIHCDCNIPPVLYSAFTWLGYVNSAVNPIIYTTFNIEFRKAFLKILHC

outcome, inactive:
O=C(O)c1[nH]n(-c2ccc(S(=O)(=O)O)cc2)c(=O)c1N=Nc1ccc(S(=O)(=O)O)cc1
Cc1cc(SC2=C(O)C[C@@](CCc3ccc(N)cc3)(C(C)C)OC2=O)c(C(C)(C)C)cc1CO
Cc1c(C)c2c(c(C)c1O)CCC(C)(COc1ccc(CC3SC(=O)NC3=O)cc1)O2 (stereo not given)
CN(C)C(=O)NC1(c2ccccc2)CCN(CC[C@@]2(c3ccc(F)c(F)c3)CN(C(=O)c3ccccc3)CCO2)CC1
COc1ccc(OC(F)(F)F)cc1CN[C@H]1CCCN[C@H]1c1ccccc1
O=C(N[C@@H](c1ccccc1)[C@@H]1CCCCN1)c1cccc(C(F)(F)F)c1Cl

AC50, active:
CSc1ccc(Oc2ccc(S(N)(=O)=O)cc2CN(C)C)cc1C 15 µM
CCCCCCCCCCCCCCOS(=O)(=O)O 15.1 µM
CN(C)C(=O)NC1(c2ccccc2)CCN(CCC[C@]2(c3ccc(Cl)c(Cl)c3)CCCN(C(=O)c3ccccc3)C2)CC1 4 µM
CCN(CC)CCOc1ccc(C(=C(Cl)c2ccccc2)c2ccccc2)cc1 1.79 µM
